system: PPARg DBDmut:RXRa IVT, anti-PPARg (DBD mutation: PPARg1 K132A/R137A, NR concentration 270 nM, RXRa partner concentration 90 nM); assay: PBM binding z-score (relative to random genomic background probes); higher = stronger binding; sequences stand for … in GC…GCGATTGACAGCGTAGAATGAAGG
In short: (§1)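 Binding buffer was PBS pH 7.4 with 2% milk, 0.02% Triton X-100, 1 mM DTT, 0.2 mg/mL BSA and 0.4 mg/ml salmon testes DNA. In it, ligand-free nuclear receptor dimers were incubated 1 h on custom Agilent 4×180K protein-binding microarrays carrying double-stranded probes. Antibodies against each partner (one per run) detected binding, and z-scores were calculated against random background probes after regression normalization of scanned fluorescence.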

Sequence	PBM binding z-score
CCTACTGGGTCATCAGGTCATTGATATCAACGTT	1.4
TAGACTAGGTCATGGGCCAGTATACCACGCGAAC	1.6
TCTTGTAAATCAAGCAGGTTAAGAAAGCCTGAGT	-0.116
TCATATAGCTAATACAGGTGAAAGTCGGCATCTA	0.761
GTAGACAGGTGAAACGCAGGTAACTCAGGGTGGC	-0.547
CAGCCTAGGTCAGGGCCAGTATCGGAGGAACGTT	-1.42
ATCTCTAGGTAAGACTCTGTTCAGTGAAGAACGC	0.717
TCGAGTAGGTTAGGTGCATTCAGAATGGCGTCGA	-0.609
TCATCTAGGTAAATGCTAGGTGAAAGTCCGATCT	1.09
CCGAGTAGGTTATGCGGCATTCAGGCAACGGTGA	-1.08
TCTTGTAGATCAACAGGATGTTAAGAAAGATCGA	0.783
TCGAGTAGGTCAGTCGGGGCATTCAGCCAACATA	0.141
CCTACTGGGCCAAAAAGGTTATTGATGCCGATAA	-0.965
CGTCCAAGGTCACAGGTCAGTGAAGAGATGACGG	0.709
TCATATAGGTAGAAGGTGAAAGTCGGTGTGGTAA	1.46
ATCGAAAGGTCGAGGTAAGTATAGAGAAAGGGAA	1.14
CGTCCAAGGTCAGCAGGTCAGTGAGAGCGACGTG	-0.522
TCATATAGGGAAAAGGTGAAAGTCGGTGTGGTAA	0.616
ACTATTAGTTGACTTAGGGCAACCAATACGACGC	0.926
ACTAGCAGGCCAAGCGTCACTCAAGATTAGTCCG	0.0158

Sequence	PBM binding z-score
AATACAGGGTCATCGTAGGCCTGAGTACGCACAG	1.77
ACTATTAGTTGACTTATGGCAACCGATACGACGC	1.06
TTACCAAGGTGAGCTGAGGTCGTTGGTCCAACTC	-0.48
CCTACTGGGCCATTCAGAGTTCATTGATCATATG	-0.222
TCTTGTAGATCAACAGGAGGTTAAGAAAGATCGA	0.392
AGAATGAGGTTATACGTAGAGCAGGGAAGAAAGT	1.23
ACTAGTTGGTCAGCTGAGTTCACACACAATTCGG	0.662
CAGCCTAGGTCAGGCCCAGTATAGGAGGAACGTT	-0.686
CGTCCAAGGTCATAGGAGGTCAGTGCAGACAGAT	0.589
GTACCAAGGTCAATAGGTCGTTGATGAGTAGGCG	-0.00557
ATCTCTAGTTAAGACTCAGTTCAGTGAAGAACGC	1.65
CCTAGCAGGCCAATCTGGGTAACTCAAGGCTTGA	-1.19
GCTAGTTGGTCAGTAAAAGGCCACACACCGGTCG	-0.775
CCTAGTTGGTCAGGAGGTCACACACCGGATATGA	0.499
CCTCGGAGGACAACTGGAGGTCAGAGCTGCCAGA	-1.19
ATATGTAGGTTAGCTGGGATCATTCAGACTAGGC	1.97
AGTCAAAGTGCAGGACGAGGTAACGTAAAGCACG	-0.356
GCAGACAGGTGAAACGCAGGTAGCTCAGGGTGGC	-0.762
AGCGAAAGGTCGACGAGGTGAGTATACACCGTTT	0.248
TACCCTAGGTCAGATCGGGCCAGTATACGCTATA	0.146

system: PPARg DBDmut IVT, anti-PPARg (DBD mutation: PPARg1 K132A/R137A, NR concentration 270 nM); assay: as above
In short: as §1

Sequence	PBM binding z-score
CCTACTGGGTCATCAGGTCATTGATATCAACGTT	0.93
TAGACTAGGTCATGGGCCAGTATACCACGCGAAC	0.962
TCTTGTAAATCAAGCAGGTTAAGAAAGCCTGAGT	0.31
TCATATAGCTAATACAGGTGAAAGTCGGCATCTA	0.528
GTAGACAGGTGAAACGCAGGTAACTCAGGGTGGC	-0.798
CAGCCTAGGTCAGGGCCAGTATCGGAGGAACGTT	-1.35
ATCTCTAGGTAAGACTCTGTTCAGTGAAGAACGC	0.753
TCGAGTAGGTTAGGTGCATTCAGAATGGCGTCGA	-0.486
TCATCTAGGTAAATGCTAGGTGAAAGTCCGATCT	0.995
CCGAGTAGGTTATGCGGCATTCAGGCAACGGTGA	-0.567
TCTTGTAGATCAACAGGATGTTAAGAAAGATCGA	1.26
TCGAGTAGGTCAGTCGGGGCATTCAGCCAACATA	-0.71
CCTACTGGGCCAAAAAGGTTATTGATGCCGATAA	-0.43
CGTCCAAGGTCACAGGTCAGTGAAGAGATGACGG	0.624
TCATATAGGTAGAAGGTGAAAGTCGGTGTGGTAA	0.808
ATCGAAAGGTCGAGGTAAGTATAGAGAAAGGGAA	1.3
CGTCCAAGGTCAGCAGGTCAGTGAGAGCGACGTG	-0.683
TCATATAGGGAAAAGGTGAAAGTCGGTGTGGTAA	0.751
ACTATTAGTTGACTTAGGGCAACCAATACGACGC	0.817
ACTAGCAGGCCAAGCGTCACTCAAGATTAGTCCG	-0.899

Sequence	PBM binding z-score
AATACAGGGTCATCGTAGGCCTGAGTACGCACAG	1.33
ACTATTAGTTGACTTATGGCAACCGATACGACGC	1.08
TTACCAAGGTGAGCTGAGGTCGTTGGTCCAACTC	-1.25
CCTACTGGGCCATTCAGAGTTCATTGATCATATG	0.266
TCTTGTAGATCAACAGGAGGTTAAGAAAGATCGA	0.445
AGAATGAGGTTATACGTAGAGCAGGGAAGAAAGT	1.06
ACTAGTTGGTCAGCTGAGTTCACACACAATTCGG	0.707
CAGCCTAGGTCAGGCCCAGTATAGGAGGAACGTT	-1.02
CGTCCAAGGTCATAGGAGGTCAGTGCAGACAGAT	1.49
GTACCAAGGTCAATAGGTCGTTGATGAGTAGGCG	0.159
ATCTCTAGTTAAGACTCAGTTCAGTGAAGAACGC	1.35
CCTAGCAGGCCAATCTGGGTAACTCAAGGCTTGA	-0.9
GCTAGTTGGTCAGTAAAAGGCCACACACCGGTCG	-1.15
CCTAGTTGGTCAGGAGGTCACACACCGGATATGA	0.258
CCTCGGAGGACAACTGGAGGTCAGAGCTGCCAGA	-1.87
ATATGTAGGTTAGCTGGGATCATTCAGACTAGGC	2.29
AGTCAAAGTGCAGGACGAGGTAACGTAAAGCACG	-0.388
GCAGACAGGTGAAACGCAGGTAGCTCAGGGTGGC	-0.471
AGCGAAAGGTCGACGAGGTGAGTATACACCGTTT	0.154
TACCCTAGGTCAGATCGGGCCAGTATACGCTATA	-0.236

— the supplement of paper PMC6555819
